HDAC3 inh: inhibitors of human histone deacetylase 3. O15379. recombinant HDAC3, fluorogenic peptide/trypsin coupled, fluorescence. inhibition, % at 8.3 µM. hit rate 0.15% among 320,000. AID 2718; in the data active = inhibition above about 26%, passing the limit was not always enough
SIRT5 inh: blocks human SIRT5 desuccinylation of peptide; Q9NXA8; Purified SirT5, succinyl-peptide AMC, trypsin-coupled fluorescence; inhibition, % at 15 µM; hit rate 1.1% among 330,000; in the data active = inhibition above about 15%
ERp5 inh: blocks human ERp5 reductase activity on insulin. Q15084. ERp5 insulin aggregation, absorbance 650 nm, 90 min. inhibition, % at 9.99 µM. hit rate 0.05% among 350,000. AID 651711;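 active = mean replicate inhibition above about 25%, with every replicate also reaching it, limit read from the data, passing the limit was not always enough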
PDI inh: blocks human protein disulfide isomerase activity; PDI insulin aggregation turbidity, A650, 90 min; hit rate 0.052% among 350,000; inhibition, % at 10 µM; AID 588391;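 active = mean inhibition across replicates of 30% or more, whatever share of single replicates reach that level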
Target sequence (P07237 whole entry, looked up): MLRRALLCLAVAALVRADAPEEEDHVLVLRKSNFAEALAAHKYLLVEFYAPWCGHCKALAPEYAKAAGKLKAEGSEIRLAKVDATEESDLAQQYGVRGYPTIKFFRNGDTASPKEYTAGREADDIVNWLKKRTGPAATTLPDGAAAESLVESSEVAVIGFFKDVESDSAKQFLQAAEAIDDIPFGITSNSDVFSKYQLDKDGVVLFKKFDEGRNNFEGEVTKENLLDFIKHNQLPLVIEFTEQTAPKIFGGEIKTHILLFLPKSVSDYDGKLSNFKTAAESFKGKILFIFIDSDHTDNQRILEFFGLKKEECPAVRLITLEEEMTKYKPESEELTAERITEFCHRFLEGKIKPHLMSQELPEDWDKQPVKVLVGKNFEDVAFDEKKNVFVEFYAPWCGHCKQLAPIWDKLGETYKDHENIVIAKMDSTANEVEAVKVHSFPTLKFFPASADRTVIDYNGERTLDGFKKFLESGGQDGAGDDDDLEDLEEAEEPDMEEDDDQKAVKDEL
ERAP1 HTS inh: ERAP1 (human) enzyme inhibition. Q9NZ08. recombinant ERAP1, Leu-AMC fluorescence, 60 min. inhibition, % at 10.7 µM. hit rate 0.15% among 340,000. AID 652197;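 active = mean replicate inhibition of at least 30%, or all replicates individually reaching that 30% level; inactive = mean below 30% and not every replicate reaching it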
Numbers stand for hits. The full list was thinned out, with hits kept by preference.

Screening Cc1noc(C)c1NC(=O)N(C)C[C@H]1Oc2ccc(NC(=O)Nc3ccc4c(c3)OCO4)cc2CC(=O)N([C@@H](C)CO)C[C@H]1C returned SIRT5 inh inactive, ERp5 inh inactive and ERAP1 HTS inh inactive.
Screening COc1ccc(N2CSC3=C(C#N)C(c4cccc(OC)c4OC)CC(=O)N3C2)cc1 (stereo not drawn) returned HDAC3 inh 56, SIRT5 inh inactive, ERp5 inh inactive and ERAP1 HTS inh inactive.
C[C@@H]1CN([C@@H](C)CO)C(=O)Cc2cc(NS(=O)(=O)c3ccc(Cl)cc3)ccc2O[C@@H]1CN(C)S(=O)(=O)c1cn(C)cn1 was read as SIRT5 inh inactive, ERp5 inh inactive and ERAP1 HTS inh inactive.
S=C(NCc1ccccc1)NC1CCCc2ccccc21 (stereo not drawn) was read as HDAC3 inh inactive, SIRT5 inh 112, ERp5 inh inactive, PDI inh inactive and ERAP1 HTS inh inactive.
CN1CCN(S(=O)(=O)c2ccc(NC(=O)Cc3ccc([N+](=O)[O-])cc3)cc2)CC1 was read as HDAC3 inh inactive, SIRT5 inh inactive, ERp5 inh inactive, PDI inh inactive and ERAP1 HTS inh inactive.
C[C@H]1CN([C@@H](C)CO)S(=O)(=O)c2ccc(-c3cccc(C(=O)N(C)C)c3)cc2O[C@H]1CN(C)Cc1ccc2c(c1)OCO2 was read as SIRT5 inh inactive, ERp5 inh inactive and ERAP1 HTS inh inactive.
`Cc1ccc(S(=O)(=O)Nc2ccc3c(c2)CC(=O)N([C@H](C)CO)C[C@H](C)[C@@H](CN(C)Cc2ccc(Cl)c(Cl)c2)O3)cc1` gave SIRT5 inh inactive, ERp5 inh inactive and ERAP1 HTS inh inactive.
C[C@@H]1CN([C@@H](C)CO)C(=O)c2cc(NS(=O)(=O)c3ccccc3)ccc2O[C@@H](C)CCCCO[C@@H]1CN(C)Cc1ccc(C(F)(F)F)cc1 was read as SIRT5 inh 20, ERp5 inh inactive and ERAP1 HTS inh inactive.
For CC(C)(C)c1cc(CN2CCCC(O)C2)c(O)c(C(C)(C)C)c1 (stereo not drawn) the results were HDAC3 inh 36 and PDI inh inactive.
For O=C(NNc1nc(N2CCOCC2)nc(N2CCOCC2)n1)Nc1ccc(Cl)cc1 the results were HDAC3 inh inconclusive, SIRT5 inh 15.1, ERp5 inh inactive and ERAP1 HTS inh inactive.
`CC(NC(=O)c1ccncc1)C(c1cccs1)N1CCOCC1` (stereo not drawn) gave HDAC3 inh inactive, SIRT5 inh 20, ERp5 inh inactive, PDI inh inactive and ERAP1 HTS inh inactive.
Screening CC(=O)Nc1cccc(NC(=O)C2CCN(C(=O)c3ccco3)CC2)c1 returned HDAC3 inh inactive, SIRT5 inh inactive, ERp5 inh inactive, PDI inh inactive and ERAP1 HTS inh inactive.
For O=C(C[C@@H]1C[C@H]2c3cc(NC(=O)C4CCOCC4)ccc3O[C@H]2[C@@H](CO)O1)NCc1ccccn1 the results were SIRT5 inh inactive, ERp5 inh inactive and ERAP1 HTS inh inactive.
Screening COc1ccccc1-c1ccc2c(c1)O[C@H](CN(C)Cc1ccc3c(c1)OCO3)[C@H](C)CN([C@H](C)CO)S2(=O)=O returned SIRT5 inh 22, ERp5 inh inactive and ERAP1 HTS inh inactive.
For O=C(Nc1ccc(F)cc1)N1C[C@@H]2[C@H](c3ccccc31)[C@H](CO)N2C(=O)c1ccc(F)cc1 the results were SIRT5 inh inactive, ERp5 inh inactive and ERAP1 HTS inh inactive.
Cc1ccc(S(=O)(=O)Nc2ccc3c(c2)C(=O)N([C@@H](C)CO)C[C@@H](C)[C@@H](CN(C)CC2CCCCC2)OCCCC[C@H](C)O3)cc1 was read as SIRT5 inh 17, ERp5 inh inactive and ERAP1 HTS inh inactive.
`Cc1cc(C)c(S(=O)(=O)/N=C2/C=C(Sc3ncn[nH]3)C(=O)c3ccccc32)cc1C` gave HDAC3 inh 40.3 and PDI inh inactive.
`CCCN1C[C@H](C)[C@H](OC)CN(C)C(=O)c2cc(NC(=O)c3cnccn3)ccc2OC[C@@H]1C` gave SIRT5 inh inactive, ERp5 inh inactive and ERAP1 HTS inh inactive.
`C[C@H](CO)N1C[C@H](C)[C@@H](CN(C)Cc2ccc3c(c2)OCO3)Oc2cc(-c3cccc(C(=O)N(C)C)c3)ccc2S1(=O)=O` gave SIRT5 inh 18, ERp5 inh inactive and ERAP1 HTS inh inactive.
COCC(=O)N(C)C[C@@H]1Oc2cc(C#CCC(C)C)ccc2S(=O)(=O)N([C@@H](C)CO)C[C@H]1C was read as SIRT5 inh inactive, ERp5 inh inactive and ERAP1 HTS inh inactive.
For CCC(=O)Nc1ccc2c(c1)OC[C@H](C)N(Cc1cccnc1)C[C@@H](C)[C@H](OC)CN(C)C2=O the results were SIRT5 inh inactive, ERp5 inh inactive and ERAP1 HTS inh inactive.
For C[C@@H]1CCCCO[C@@H](CN(C)C(=O)Nc2ccccc2)[C@H](C)CN([C@@H](C)CO)C(=O)c2cc(NC(=O)Nc3cccc4ccccc34)ccc2O1 the results were SIRT5 inh inactive, ERp5 inh inactive and ERAP1 HTS inh inactive.
`COC(=O)[C@]12CCCCC=C1N(Cc1cccc3ccccc13)C(=O)[C@H](CC(=O)NCC1CCCCC1)C2` gave SIRT5 inh 22.0, ERp5 inh inactive and ERAP1 HTS inh inactive.
For C=CCn1nnnc1SCC(=O)Nc1ccc(C(=O)OC)cc1 the results were HDAC3 inh inactive, SIRT5 inh inactive, ERp5 inh inactive, PDI inh inactive and ERAP1 HTS inh inactive.
`CCOC(=O)C1=C(CN2CCSCC2)NC(=O)NC1c1cccc([N+](=O)[O-])c1` (stereo not drawn) gave HDAC3 inh inactive, SIRT5 inh inactive, ERp5 inh inactive, PDI inh inactive and ERAP1 HTS inh inactive.
Screening Cc1oc(-c2cccs2)nc1CN1CCN(CCC(C)C)C(CCO)C1 (stereo not drawn) returned HDAC3 inh inactive, SIRT5 inh 17, ERp5 inh inactive, PDI inh inactive and ERAP1 HTS inh inactive.
CN1C2=NCCN2C(=O)c2cc(Cl)ccc21 was read as HDAC3 inh inactive, SIRT5 inh inactive, ERp5 inh inactive, PDI inh inactive and ERAP1 HTS inh 110.9.
Screening C[C@@H]1CN([C@H](C)CO)C(=O)c2cc(/C=C/c3ccccc3)cnc2O[C@H]1CN(C)C(=O)c1ccc2c(c1)OCO2 returned SIRT5 inh inactive, ERp5 inh inactive and ERAP1 HTS inh inactive.
`Cc1noc(C)c1S(=O)(=O)Nc1ccc2c(c1)CC(=O)N([C@@H](C)CO)C[C@H](C)[C@H](CN(C)Cc1ccccc1)O2` gave SIRT5 inh inactive, ERp5 inh inactive and ERAP1 HTS inh inactive.
Screening Cc1ccccc1-c1cnc2c(c1)C(=O)N([C@@H](C)CO)C[C@@H](C)[C@@H](CN(C)Cc1ccncc1)O2 returned SIRT5 inh inactive, ERp5 inh inactive and ERAP1 HTS inh inactive.
`C#CCNC(=O)C[C@@H]1C[C@@]2(C(=O)OCC)CCCC=C2N(CCCCCCCC)C1=O` gave SIRT5 inh 16.9 and ERp5 inh inactive.
`O=C(Nc1cccc(Br)c1)c1ccc(CSc2ccccc2)cc1` gave HDAC3 inh inactive, SIRT5 inh 24, ERp5 inh inactive, PDI inh inactive and ERAP1 HTS inh inactive.
`CC(=O)OC1C2CCC1C([N+]1(C)CCCCC1)CC2` (stereo not drawn) gave HDAC3 inh inactive, SIRT5 inh inactive, ERp5 inh inactive, PDI inh inactive and ERAP1 HTS inh 35.
